Reference: PubChem BioAssay AID1159580 (chemical genetic matrix, 2015)
Values joined by “and” are separate entries in the source; they are usually repeats but may differ in a detail not shown here. Equal values may be shown once. Screen size: about 5,500 compounds; about 2,000 (36%) were called active. Inconclusive results (about 18%) are left out. Rule as the data show it: active = normalized growth mostly below about 0.91 (no sharp cut-off); inconclusive = no clear call, values can overlap the other calls; inactive = mostly above about 0.92. Some of the results follow.

Experiment: chemical genetic growth profiling, strain panel (AID 1159580);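 also: tested at 20 µM; growth read once vehicle control cultures reached saturation at 30 °C; 1 = growth at the plate median or of vehicle wells; lower values mean less growth of the strain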
Settings: S. cerevisiae deletion strains, growth OD

Measured: normalized growth

COc1ccc2c(c1)OCC(Cc1ccc(OC)c(OC)c1)C2=O (stereo unspecified)
inactive: locus YAL013W, strain DEP1, hits give low values 0.979 | locus YAL021C, strain ccr4, hits give low values 0.982 | locus YAL026C, strain drs2, hits give low values 0.928 | locus YAL030W, strain snc1, hits give low values 0.972 | locus YBL061C, strain skt5, hits give low values 0.959 | locus YBR009C, strain hhf1, hits give low values 0.941 | locus YBR021W, strain FUR4, hits give low values 0.905 | locus YBR023C, strain chs3, hits give low values 0.958 | locus YBR171W, strain sec66, hits give low values 0.96 | locus YBR229C, strain ROT2, hits give low values 0.993 | locus YBR231C, strain swc5, hits give low values 0.924 | locus YBR279W, strain paf1, hits give low values 0.973 | locus YCL011C, strain gbp2, hits give low values 0.96 | locus YCL016C, strain dcc1, hits give low values 0.969 | locus YCL029C, strain bik1, hits give low values 0.988 | locus YCL061C, strain MRC1, hits give low values 0.923 | locus YCL069W, strain vba3, hits give low values 0.967 | locus YCR088W, strain abp1, hits give low values 0.987 | locus YDL005C, strain med2, hits give low values 0.987 | locus YDL035C, strain GPR1, hits give low values 0.954 | locus YDL040C, strain nat1, hits give low values 0.982 | locus YDL074C, strain BRE1, hits give low values 0.928 | locus YDL101C, strain DUN1, hits give low values 0.982 | locus YDL185W, strain tfp1, hits give low values 0.999 | locus YDL192W, strain arf1, hits give low values 0.986 | locus YDR001C, strain nth1, hits give low values 0.973 | locus YDR069C, strain doa4, hits give low values 0.964 | locus YDR101C, strain arx1, hits give low values 0.974 | locus YDR137W, strain rgp1, hits give low values 0.933 | locus YDR159W, strain sac3, hits give low values 0.873 | locus YDR162C, strain NBP2, hits give low values 0.89 | locus YDR195W, strain ref2 1.06 | locus YDR297W, strain sur2, hits give low values 0.949 | locus YDR318W, strain mcm21, hits give low values 0.978 | locus YDR334W, strain swr1, hits give low values 0.98 | locus YDR335W, strain msn5, hits give low values 0.986 | locus YDR388W, hits give low values 1.01 | locus YDR502C, strain sam2, hits give low values 0.973 | locus YEL003W, strain gim4, hits give low values 0.947 | locus YEL037C, strain rad23, hits give low values 0.986 | locus YEL061C, strain CIN8 (second series), hits give low values 0.985 | locus YEL061C, strain CIN8, hits give low values 0.987 | locus YER015W, strain faa2, hits give low values 0.968 | locus YER016W, strain bim1, hits give low values 0.976 | locus YER110C, hits give low values 0.988 | locus YER111C, strain swi4, hits give low values 0.982 | locus YER155C, strain BEM2, hits give low values 0.999 | locus YER167W, strain BCK2, hits give low values 0.997 | locus YFR010W, strain ubp6, hits give low values 0.97 | locus YGL078C, strain dbp3, hits give low values 0.998 | locus YGL086W, strain mad1, hits give low values 0.965 | locus YGL167C, strain pmr1, hits give low values 0.964 | locus YGL173C, strain kem1, hits give low values 0.963 | locus YGL227W, strain vid30, hits give low values 0.974 | locus YGL240W, strain doc1, hits give low values 0.898 | locus YGL248W, strain PDE1, hits give low values 0.954 | locus YGR078C, strain PAC10, hits give low values 0.905 | locus YGR135W, strain pre9, hits give low values 0.993 | locus YGR252W, strain gcn5, hits give low values 0.834 | locus YHR013C, strain ard1, hits give low values 0.907 | locus YHR027C, strain rpn1, hits give low values 0.967 | locus YHR030C, strain SLT2, hits give low values 0.989 and 0.988 | locus YHR079C, strain IRE1 (second series), hits give low values 1 | locus YHR079C, strain IRE1, hits give low values 1.01 | locus YHR094C, strain hxt1, hits give low values 1.01 | locus YHR129C, strain ARP1, hits give low values 0.976 | locus YHR142W, strain chs7, hits give low values 0.897 | locus YHR200W, strain rpn10, hits give low values 0.992 | locus YIL066C, strain RNR3, hits give low values 0.915 | locus YIL073C, strain SPO22, hits give low values 0.925 | locus YIL125W, strain kgd1, hits give low values 0.991 | locus YIR030C, strain dcg1, hits give low values 0.99 | locus YJL092W, strain hpr5, hits give low values 0.981 | locus YJL095W, strain BCK1 (second series), hits give low values 0.979 | locus YJL095W, strain BCK1, hits give low values 0.887 and 1.01 | locus YJL115W, strain asf1, hits give low values 0.974 | locus YJL129C, strain trk1, hits give low values 0.892 | locus YJL134W, strain LCB3, hits give low values 0.994 | locus YJL154C, strain vps35, hits give low values 0.98 | locus YJL164C, strain tpk1, hits give low values 0.96 | locus YJL166W, strain qcr8, hits give low values 0.909 | locus YJL168C, strain set2, hits give low values 0.994 | locus YJL187C, strain SWE1 (second series), hits give low values 0.965 | locus YJR043C, strain POL32, hits give low values 0.97 | locus YJR066W, strain TOR1, hits give low values 0.955 | locus YJR075W, strain HOC1, hits give low values 0.972 | locus YKL009W, strain mrt4, hits give low values 0.984 | locus YKL068W, hits give low values 0.982 | locus YKL085W, strain MDH1 (second series), hits give low values 0.995 | locus YKL085W, strain MDH1, hits give low values 0.995 | locus YKL160W, strain elf1, hits give low values 0.955 | locus YKR001C, strain vps1, hits give low values 0.998 | locus YKR026C, strain gcn3, hits give low values 0.976 | locus YKR091W, strain srl3, hits give low values 0.991 | locus YLL026W, hits give low values 0.963 | locus YLL041C, strain sdh2, hits give low values 0.983 | locus YLR039C, strain RIC1, hits give low values 0.958 | locus YLR058C, strain SHM2, hits give low values 0.98 | locus YLR102C, strain apc9, hits give low values 0.998 | locus YLR113W, strain HOG1, hits give low values 0.931 | locus YLR221C, strain rsa3, hits give low values 0.922 | locus YLR258W, strain gsy2, hits give low values 0.968 | locus YLR262C, strain YPT6 (second series), hits give low values 0.88 | locus YLR262C, strain YPT6, hits give low values 0.869 | locus YLR268W, strain sec22, hits give low values 0.963 | locus YLR320W, strain mms22, hits give low values 0.879 | locus YLR330W, strain CHS5, hits give low values 0.961 | locus YLR342W, strain FKS1 (second series), hits give low values 0.921 | locus YLR342W, strain FKS1, hits give low values 0.951 | locus YLR357W, strain rsc2, hits give low values 0.945 | locus YLR370C, strain arc18, hits give low values 0.972 | locus YLR371W, strain rom2, hits give low values 0.985 | locus YLR384C, strain iki3, hits give low values 0.976 | locus YLR418C, strain cdc73, hits give low values 0.842 | locus YML016C, strain PPZ1, hits give low values 0.995 | locus YML032C, strain rad52, hits give low values 0.984 | locus YML120C, strain ndi1, hits give low values 0.965 | locus YML124C, strain tub3, hits give low values 0.986 | locus YMR058W, strain fet3, hits give low values 0.938 | locus YMR078C, strain ctf18, hits give low values 1 | locus YMR125W, strain sto1, hits give low values 0.994 | locus YMR129W, hits give low values 0.981 | locus YMR205C, strain PFK2, hits give low values 0.896 | locus YMR223W, strain ubp8, hits give low values 1 | locus YMR231W, strain pep5, hits give low values 0.993 | locus YMR307W, strain GAS1, hits give low values 0.83 | locus YNL067W, strain RPL9B, hits give low values 0.968 | locus YNL128W, strain TEP1, hits give low values 0.991 | locus YNL183C, strain NPR1, hits give low values 0.961 | locus YNL209W, strain ssb2, hits give low values 0.987 | locus YNL233W, strain BNI4, hits give low values 0.919 | locus YNL248C, strain rpa49, hits give low values 0.928 | locus YNL250W, strain rad50, hits give low values 0.998 | locus YNL271C, strain bni1, hits give low values 0.989 | locus YNL298W, strain CLA4, hits give low values 0.98 | locus YNL322C, strain KRE1 (second series), hits give low values 0.982 | locus YNL322C, strain KRE1, hits give low values 0.985 | locus YNR049C, strain mso1, hits give low values 0.985 | locus YNR052C, strain pop2, hits give low values 0.989 | locus YOL006C, strain TOP1, hits give low values 0.784 | locus YOL012C, strain htz1 0.731 | locus YOL147C, strain pex11, hits give low values 0.98 | locus YOR001W, strain rrp6, hits give low values 0.923 | locus YOR061W, strain CKA2, hits give low values 0.984 | locus YOR069W, strain VPS5, hits give low values 0.993 | locus YOR070C, strain gyp1, hits give low values 0.937 | locus YOR080W, strain dia2, hits give low values 0.967 | locus YOR083W, strain WHI5, hits give low values 0.936 | locus YOR106W, strain vam3, hits give low values 0.978 | locus YOR136W, strain idh2, hits give low values 0.99 | locus YOR144C, strain elg1, hits give low values 0.978 | locus YOR184W, strain ser1, hits give low values 0.884 | locus YOR231W, strain MKK1, hits give low values 1.02 | locus YOR265W, strain rbl2, hits give low values 1 | locus YOR270C, strain vph1, hits give low values 0.821 | locus YOR290C, strain snf2, hits give low values 0.935 | locus YOR316C, strain cot1, hits give low values 1 | locus YPL051W, strain arl3, hits give low values 0.922 | locus YPL055C, strain LGE1, hits give low values 0.896 | locus YPL078C, strain atp4, hits give low values 0.939 | locus YPL106C, strain sse1, hits give low values 0.94 | locus YPL240C, strain hsp82, hits give low values 0.993 | locus YPL241C, strain CIN2, hits give low values 0.99 | locus YPL256C, strain CLN2, hits give low values 1.02 | locus YPR119W, strain clb2, hits give low values 0.98 | locus YPR141C, strain kar3, hits give low values 0.992 | locus YPR163C, strain tif3, hits give low values 0.969 | locus YPR167C, strain met16, hits give low values 0.965 | strain wtn01, hits give low values 0.971
active: locus YDR392W, strain spt3, hits give low values 0.544 | locus YER155C, strain BEM2 (second series), hits give low values 0.802 | locus YGL253W, strain hxk2, hits give low values 0.879 | locus YLL001W, strain dnm1, hits give low values 0.897 | locus YLR027C, strain aat2, hits give low values 0.922 | locus YNL071W, strain lat1, hits give low values 0.82 | locus YNL307C, strain MCK1, hits give low values 0.894
